Measurements as given in PubChem BioAssay (NCATS).
Where “and” joins values, the source holds several entries; their conditions need not be identical. Equal entries are not always repeated. Records with an inconclusive call do not appear. Calls of active or inactive are those of the source. Unless noted, calls come from the whole dose curve; as a rule, active = well fitted curve in the direction sought with a large enough effect; inconclusive = small, poorly fitted or top-dose-only effect, or another doubt; inactive = no such curve, though single readings can be large; an effect the other way counts as inactive or inconclusive.

Legend:
[1] = qHTS for Inhibitors of Cell Surface uPA Generation: Validation Assay (AID 493164);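 note: RAW 264.7 macrophage cells exposed to compound for 18 h; 0% is about no effect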
Procedure, shortened: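 Compounds are titrated over seven points (2.45 nM–38.3 uM final) onto pre-plated RAW 264.7 cells and incubated for 18 h. Retained intracellular ATP, measured with ATP-Lite, indicates blocked lethal factor entry.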

[2] = target: Galactokinase (Homo sapiens) (UniProt P51570); assay: qHTS Validation Assay for Inhibitors of Human Galactokinase (GALK) (AID 493189); note: 0% is about no effect
Procedure, shortened: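 GALK (5 nM) with 35 uM ATP and 100 uM galactose in HEPES pH 8.0 with MgCl2, NaCl, DTT and BSA. Reaction ran 1 h at room temperature. Residual ATP read by Kinase-Glo Plus luminescence.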

[3] = target: Peptidyl-prolyl cis-trans isomerase NIMA-interacting 1 (Homo sapiens) (UniProt Q13526); assay: qHTS Validation Assay to Find Inhibitors of Pin1 (AID 504536; active = well fitted inhibition curve with a large enough effect in the polarisation, with a control signal flat, not every such curve was filed as active; the % refers to the polarisation;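 note: 0% = full Pin1 enzyme wells and -100% = no-enzyme wells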)
Procedure, shortened: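 Fluorescence polarization competition: compounds (titration) displace HiFluor-488-labeled Pin1-1b peptide from Pin1 (0.3 uM final) in pH 7.5 HEPES buffer with DTT, 10 min at room temperature; %Activity normalized to no-enzyme wells, curves fitted.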

[4] = target: phosphoglycerate mutase (Leishmania major) (UniProt Q4Q090); assay: qHTS Validation Assay to Find Inhibitors of Phosphoglycerate Mutase (AID 504548); conditions: Potency: inhibition qHTS; note: series mostly up to about 58 µM; % is set by controls: 0 for no effect and ±100 for the full control effect
Procedure, shortened: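 Luminescent end-point read-out via Kinase-GloPlus after a 10-minute development. Reaction: 1.25nM Leishmania major PGAM with substrate and compound, 45 minutes at room temperature in TEA buffer (pH 7.6) with MgCl2 and Tween-20.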

[5] = target: Ubiquitin carboxyl-terminal hydrolase 1 (Homo sapiens) (UniProt O94782); assay: Inhibitors of USP1/UAF1: Pilot qHTS (AID 504865); note: nearly all actives have a fitted effect of over 35% in size; note: potency is the fitted concentration of half-maximal effect
Procedure, shortened: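 USP1/UAF1 complex at 1 nM preincubated 15 min at room temperature with compound, then Ub-Rho substrate added at 150 nM final. Fluorescence (480/540 nm) read kinetically in 50 mM HEPES pH 7.8, 0.5 mM EDTA, 1 mM TCEP, 0.1 mg/ml BSA, 0.01% Tween-20.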

[6] = qHTS for Inhibitors of ATXN expression: Validation of Cytotoxic Assay (AID 588349); note: % is set by controls: 0 for no effect and ±100 for the full control effect
Procedure, shortened: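 Cytotoxicity counter-screen: HEK293 cells exposed to compound titrations, 72 hr, 37 degrees C. Read-out is intracellular ATP (CellTiter Glo luminescence) as a viability measure.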

[7] = qHTS for Inhibitors of ATXN expression: Validation (AID 588378); note: nearly all actives have a fitted effect of over 75% in size; note: potency is the fitted concentration of half-maximal effect
Procedure, shortened: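 HEK293 cells carrying ATXN2-firefly luciferase reporter, treated with compound 24 h at 37 °C. Viability read first by CellTiter-Fluor (405/525 nm), then reporter expression by Bright-Glo luminescence; controls were a known ATXN2 expression inhibitor and a luciferase inhibitor.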

[8] = target: DNA dC->dU-editing enzyme APOBEC-3G (Homo sapiens) (UniProt Q9HC16); assay: qHTS for inhibitors of Vif-A3G interactions: Validation (AID 588379); note: 0% is about no effect
Procedure, shortened: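 Yellow fluorescence (Ex 488, Em 500-530) of Vif-coexpressing HeLa A3G-eYFP cells, scanned by Acumen cytometer, reports blocked A3G degradation. Cells plated at 700/well overnight at 37 deg C before compound addition, then a further overnight compound incubation at 37 deg C.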

[9] = Validation screen for small molecules that induce DNA re-replication in SW480 colon adenocarcinoma cells (AID 504364); note: 0% is about no effect
Procedure, shortened: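 Read-out: total Hoechst intensity of nuclei by fluorescence scanning imager; hits raise the fraction of nuclei with elevated DNA content. Cells received compound for 48 hr at 37 C before a 40 min stain.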

[10] = target: Bile acid receptor (Homo sapiens) (UniProt Q96RI1); assay: qHTS assay for small molecule antagonists of farnesoid X receptor signaling (AID 588526; calls by dose curve; note: % is set by controls: 0 for no effect and ±100 for the full control effect)
Procedure, shortened: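 Antagonist mode: titrated compounds tested against chenodeoxycholic acid stimulation (normalized to 50 uM CDCA and DMSO) in GeneBLAzer HEK293T cells for 16 h. Beta-lactamase read by CCF4 fluorescence; IC50 from Hill fits.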

[11] = target: Glucocorticoid receptor (Homo sapiens) (UniProt P04150); assay: qHTS assay for small molecule agonists of glucocorticoid receptor signaling (AID 588532; active = well fitted curve in the direction sought with a large enough effect in the signal ratio, with a control signal flat; the % refers to the signal ratio;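 note: 100% = dexamethasone at 0.1 µM and 0% = DMSO only wells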); conditions: HeLa MMTV-bla, beta-lactamase ratio, agonist, 18 h; active compounds read high; percent of dexamethasone control, DMSO zero
Procedure, shortened: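 MMTV-bla HeLa beta-lactamase reporter cells in 1% charcoal/dextran FBS medium, compounds up to 92 uM for 18 h at 37 C, CCF4 readout; normalized to 0.1 uM dexamethasone (100%), EC50 and efficacy from Hill fits.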

[12] = target: Glucocorticoid receptor (Homo sapiens) (UniProt P04150); assay: qHTS assay for small molecule antagonists of glucocorticoid receptor signaling (AID 588533; active = well fitted inhibition curve with a large enough effect in the signal ratio, with a control signal flat, not every such curve was filed as active; the % refers to the signal ratio;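 note: cells stimulated with 2 nM dexamethasone as agonist; % is set by controls: 0 for no effect and ±100 for the full control effect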)
Procedure, shortened: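 Antagonist-mode qHTS: compound titrations added to GRE-bla HeLa cells, then dexamethasone 2 nM final; 18 h, 37 C. CCF4 FRET fluorescence normalized to dexamethasone and DMSO; IC50 from Hill fit.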

[13] = target: Peroxisome proliferator-activated receptor gamma (Homo sapiens) (UniProt P37231); assay: qHTS assay for small molecule agonists of peroxisome proliferator-activated receptor gamma signaling (AID 588536; active = well fitted curve in the direction sought with a large enough effect in the signal ratio, with a control signal flat, not every such curve was filed as active; the % refers to the signal ratio;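 note: 0% = DMSO basal wells and 100% = rosiglitazone at 2 µM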)
Procedure, shortened: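 Beta-lactamase reporter read-out: CCF4 fluorescence (ex 405, em 460/530 nm) after 2 h at RT. HEK293 GeneBLAzer cells were treated for 16 h at 37 C. Hill fits gave EC50 and efficacy versus 2 uM rosiglitazone (100%) and DMSO (0%).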

[14] = target: Peroxisome proliferator-activated receptor gamma (Homo sapiens) (UniProt P37231); assay: qHTS assay for small molecule antagonists of peroxisome proliferator-activated receptor gamma signaling (AID 588537; active = well fitted inhibition curve with a large enough effect in the signal ratio, with a control signal flat, not every such curve was filed as active; the % refers to the signal ratio;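 note: reporter cells co-stimulated with 50 nM rosiglitazone agonist during compound treatment; % of control where 0% means no effect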)
Procedure, shortened: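 Read-out: CCF4 fluorescence (ex 405, em 460/530 nm) after 2 h at RT. Cells were HEK293 carrying a UAS-bla reporter and treated 16 h at 37 C with compound plus rosiglitazone (50 nM final). Normalized to rosiglitazone and DMSO.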

[15] = target: Estrogen receptor (Homo sapiens) (UniProt P03372); assay: qHTS assay for small molecule agonists of estrogen receptor alpha signaling (AID 588514; calls by dose curve;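 note: 0% = vehicle only and 100% = reference agonist; nearly all actives have a fitted effect of over 70% in size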)
Procedure, shortened: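 Read-out: CCF4 fluorescence from a beta-lactamase reporter in ER-alpha-UAS-bla HEK 293 cells after 18 hrs of compound exposure at 37 C. Normalized to 20 nM 17-beta-estradiol (100%) and DMSO (0%).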

Sequence of Galactokinase (Homo sapiens) (P51570 whole entry, looked up): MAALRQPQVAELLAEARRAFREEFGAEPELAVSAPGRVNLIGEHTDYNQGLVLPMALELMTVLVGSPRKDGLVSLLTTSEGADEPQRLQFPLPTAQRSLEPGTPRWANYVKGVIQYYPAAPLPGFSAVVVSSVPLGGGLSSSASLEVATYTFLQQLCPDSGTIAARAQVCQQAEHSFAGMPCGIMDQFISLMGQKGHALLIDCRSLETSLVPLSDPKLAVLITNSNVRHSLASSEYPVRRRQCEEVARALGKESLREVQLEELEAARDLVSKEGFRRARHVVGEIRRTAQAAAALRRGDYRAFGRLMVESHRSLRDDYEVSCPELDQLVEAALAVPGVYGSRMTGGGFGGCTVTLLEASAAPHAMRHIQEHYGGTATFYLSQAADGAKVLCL
Sequence of Glucocorticoid receptor (Homo sapiens) (P04150 whole entry, looked up): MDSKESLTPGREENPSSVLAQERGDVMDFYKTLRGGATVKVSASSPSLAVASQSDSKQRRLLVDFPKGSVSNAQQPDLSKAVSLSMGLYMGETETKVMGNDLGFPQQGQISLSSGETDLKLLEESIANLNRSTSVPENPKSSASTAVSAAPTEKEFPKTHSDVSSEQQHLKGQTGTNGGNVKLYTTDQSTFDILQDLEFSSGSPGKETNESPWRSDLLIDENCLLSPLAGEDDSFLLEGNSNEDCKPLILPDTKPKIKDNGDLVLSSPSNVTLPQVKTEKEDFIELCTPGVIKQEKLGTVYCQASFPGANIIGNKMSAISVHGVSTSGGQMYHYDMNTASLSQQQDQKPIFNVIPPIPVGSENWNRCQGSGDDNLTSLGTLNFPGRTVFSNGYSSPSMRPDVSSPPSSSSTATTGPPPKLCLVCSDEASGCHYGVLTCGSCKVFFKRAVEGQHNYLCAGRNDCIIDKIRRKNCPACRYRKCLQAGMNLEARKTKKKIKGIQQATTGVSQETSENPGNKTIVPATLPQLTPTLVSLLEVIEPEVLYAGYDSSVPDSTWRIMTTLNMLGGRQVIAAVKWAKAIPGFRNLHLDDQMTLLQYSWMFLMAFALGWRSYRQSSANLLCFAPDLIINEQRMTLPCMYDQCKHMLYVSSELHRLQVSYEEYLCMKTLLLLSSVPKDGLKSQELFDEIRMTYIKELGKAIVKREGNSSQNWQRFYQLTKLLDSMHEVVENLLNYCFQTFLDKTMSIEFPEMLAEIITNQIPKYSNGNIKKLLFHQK
Sequence of Ubiquitin carboxyl-terminal hydrolase 1 (Homo sapiens) (O94782 whole entry, looked up): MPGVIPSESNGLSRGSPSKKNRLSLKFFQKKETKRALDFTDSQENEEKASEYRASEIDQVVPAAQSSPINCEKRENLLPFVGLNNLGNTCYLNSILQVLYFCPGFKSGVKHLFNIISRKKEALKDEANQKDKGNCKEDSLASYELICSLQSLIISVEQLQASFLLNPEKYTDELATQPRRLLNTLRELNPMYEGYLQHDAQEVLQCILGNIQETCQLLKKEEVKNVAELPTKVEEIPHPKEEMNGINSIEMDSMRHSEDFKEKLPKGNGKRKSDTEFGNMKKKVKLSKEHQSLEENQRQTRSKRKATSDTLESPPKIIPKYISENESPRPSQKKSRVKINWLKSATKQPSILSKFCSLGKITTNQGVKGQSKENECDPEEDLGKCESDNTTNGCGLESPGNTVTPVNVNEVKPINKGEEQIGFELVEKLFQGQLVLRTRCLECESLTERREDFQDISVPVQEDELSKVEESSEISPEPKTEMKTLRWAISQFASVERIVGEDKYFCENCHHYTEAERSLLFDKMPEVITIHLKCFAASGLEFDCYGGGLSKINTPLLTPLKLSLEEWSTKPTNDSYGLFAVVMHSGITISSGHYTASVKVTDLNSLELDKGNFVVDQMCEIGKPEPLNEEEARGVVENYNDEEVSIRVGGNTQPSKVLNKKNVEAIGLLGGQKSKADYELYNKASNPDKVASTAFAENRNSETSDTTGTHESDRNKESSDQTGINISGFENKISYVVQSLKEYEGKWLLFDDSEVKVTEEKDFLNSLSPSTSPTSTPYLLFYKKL
Sequence of phosphoglycerate mutase (Leishmania major) (Q4Q090 1-553): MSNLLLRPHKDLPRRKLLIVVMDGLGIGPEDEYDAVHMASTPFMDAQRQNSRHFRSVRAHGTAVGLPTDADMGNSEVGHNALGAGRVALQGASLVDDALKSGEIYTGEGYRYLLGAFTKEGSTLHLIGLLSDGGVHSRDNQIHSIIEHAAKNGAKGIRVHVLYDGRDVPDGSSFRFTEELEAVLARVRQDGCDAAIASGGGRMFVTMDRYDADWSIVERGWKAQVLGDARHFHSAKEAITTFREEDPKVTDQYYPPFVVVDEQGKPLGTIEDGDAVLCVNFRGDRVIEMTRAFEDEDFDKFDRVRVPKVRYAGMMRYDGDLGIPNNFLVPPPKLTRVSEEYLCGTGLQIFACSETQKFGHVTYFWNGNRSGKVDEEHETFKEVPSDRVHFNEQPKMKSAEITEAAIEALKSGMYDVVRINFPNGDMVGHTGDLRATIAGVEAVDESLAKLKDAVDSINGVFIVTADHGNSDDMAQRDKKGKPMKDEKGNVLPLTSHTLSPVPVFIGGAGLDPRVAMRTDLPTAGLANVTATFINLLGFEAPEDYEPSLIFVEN
Sequence of Peptidyl-prolyl cis-trans isomerase NIMA-interacting 1 (Homo sapiens) (Q13526 whole entry, looked up): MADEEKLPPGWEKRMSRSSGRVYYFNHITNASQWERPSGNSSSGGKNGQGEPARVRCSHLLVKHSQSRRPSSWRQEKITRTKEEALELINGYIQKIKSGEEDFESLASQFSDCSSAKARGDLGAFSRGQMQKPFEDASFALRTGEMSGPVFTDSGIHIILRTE
Sequence of DNA dC->dU-editing enzyme APOBEC-3G (Homo sapiens) (Q9HC16 whole entry, looked up): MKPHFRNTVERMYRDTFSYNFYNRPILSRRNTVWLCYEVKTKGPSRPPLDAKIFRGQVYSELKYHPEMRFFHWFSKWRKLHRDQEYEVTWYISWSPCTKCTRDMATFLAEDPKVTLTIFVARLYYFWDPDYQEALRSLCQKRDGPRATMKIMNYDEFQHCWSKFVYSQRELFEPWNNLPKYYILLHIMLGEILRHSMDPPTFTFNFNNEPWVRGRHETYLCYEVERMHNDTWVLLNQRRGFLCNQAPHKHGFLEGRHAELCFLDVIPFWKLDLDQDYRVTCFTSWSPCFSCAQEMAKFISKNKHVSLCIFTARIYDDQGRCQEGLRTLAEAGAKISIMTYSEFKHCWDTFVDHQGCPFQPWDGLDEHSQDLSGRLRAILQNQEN
Sequence of Peroxisome proliferator-activated receptor gamma (Homo sapiens) (P37231 whole entry, looked up): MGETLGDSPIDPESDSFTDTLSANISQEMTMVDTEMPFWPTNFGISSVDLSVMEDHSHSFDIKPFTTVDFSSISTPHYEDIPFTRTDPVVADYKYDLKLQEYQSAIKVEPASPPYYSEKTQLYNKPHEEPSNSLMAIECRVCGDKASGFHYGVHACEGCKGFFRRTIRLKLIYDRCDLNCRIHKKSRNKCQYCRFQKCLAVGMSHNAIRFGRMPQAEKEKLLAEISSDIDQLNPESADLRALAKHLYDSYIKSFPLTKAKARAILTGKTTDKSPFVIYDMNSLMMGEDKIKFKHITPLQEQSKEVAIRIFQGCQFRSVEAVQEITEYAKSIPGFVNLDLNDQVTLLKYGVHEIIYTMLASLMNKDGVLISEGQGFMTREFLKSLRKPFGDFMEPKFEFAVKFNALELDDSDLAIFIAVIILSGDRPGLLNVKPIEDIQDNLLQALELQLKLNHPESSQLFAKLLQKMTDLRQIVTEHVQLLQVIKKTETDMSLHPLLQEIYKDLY
Sequence of Bile acid receptor (Homo sapiens) (Q96RI1 whole entry, looked up): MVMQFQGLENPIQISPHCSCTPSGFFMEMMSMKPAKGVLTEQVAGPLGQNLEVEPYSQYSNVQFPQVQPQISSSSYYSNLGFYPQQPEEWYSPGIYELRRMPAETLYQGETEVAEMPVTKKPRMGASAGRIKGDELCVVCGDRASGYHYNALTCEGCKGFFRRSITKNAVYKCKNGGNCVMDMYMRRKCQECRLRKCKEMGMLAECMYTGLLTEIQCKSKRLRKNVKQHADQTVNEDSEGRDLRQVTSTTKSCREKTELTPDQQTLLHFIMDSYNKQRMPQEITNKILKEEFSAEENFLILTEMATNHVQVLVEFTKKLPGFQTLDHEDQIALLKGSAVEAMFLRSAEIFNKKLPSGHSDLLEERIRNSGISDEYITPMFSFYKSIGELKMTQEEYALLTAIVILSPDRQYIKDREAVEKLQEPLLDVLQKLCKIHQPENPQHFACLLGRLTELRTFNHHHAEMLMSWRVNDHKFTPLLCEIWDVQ
Sequence of Estrogen receptor (Homo sapiens) (P03372 whole entry, looked up): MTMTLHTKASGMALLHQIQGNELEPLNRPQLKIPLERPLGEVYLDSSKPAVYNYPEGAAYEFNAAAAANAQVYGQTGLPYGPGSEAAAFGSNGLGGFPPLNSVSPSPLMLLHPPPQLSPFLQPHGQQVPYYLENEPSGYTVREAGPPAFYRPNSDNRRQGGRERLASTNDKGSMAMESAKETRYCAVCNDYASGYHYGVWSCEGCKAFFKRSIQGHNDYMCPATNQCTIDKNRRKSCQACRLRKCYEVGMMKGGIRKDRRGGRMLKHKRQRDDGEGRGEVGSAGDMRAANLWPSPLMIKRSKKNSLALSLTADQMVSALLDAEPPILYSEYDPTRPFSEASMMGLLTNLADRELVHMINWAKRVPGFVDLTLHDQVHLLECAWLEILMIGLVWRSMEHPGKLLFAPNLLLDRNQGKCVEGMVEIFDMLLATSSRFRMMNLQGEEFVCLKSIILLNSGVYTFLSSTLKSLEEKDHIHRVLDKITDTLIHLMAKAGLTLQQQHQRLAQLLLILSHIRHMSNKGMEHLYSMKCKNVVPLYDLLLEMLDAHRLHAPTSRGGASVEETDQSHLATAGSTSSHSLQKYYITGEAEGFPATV

OC(CN1CCN(c2cccc(Cl)c2)CC1)C(c1ccccc1)c1ccccc1 (stereo unspecified)
inactive: outcome [1] | outcome [2] | outcome [3] | Potency [4] | Potency [5] | outcome [6] | Potency [7] | outcome [8]

COc1ccc2cc([C@H](C)C(=O)O)ccc2c1
inactive: outcome [1] | outcome [2] | Potency [9] | outcome [3] | Potency [4] | outcome [6] | Potency [7]

C[C@H](Cc1ccc(O)c(O)c1)[C@@H](C)Cc1ccc(O)c(O)c1
active: Potency [7] 22.4 µM
inactive: outcome [1] | outcome [2] | Potency [9] | Potency [4]

O=c1c(O)c(-c2ccc(O)cc2O)oc2cc(O)cc(O)c12
inactive: outcome [1] | outcome [2] | Potency [9] | Potency [4] | outcome [6] | Potency [7] | outcome [8] | outcome [10] | activation [11] -17.5% | outcome [12] | outcome [13] | Potency [14]
active: Potency [5] 50.1 µM

NCCCCNCCCN
inactive: outcome [1] | outcome [2] | Potency [9] | outcome [3] | Potency [4] | Potency [5] | outcome [6] | Potency [7] | outcome [8]

O=C(O)c1cccnc1Nc1cccc(C(F)(F)F)c1
inactive: outcome [1] | outcome [2] | Potency [9] | outcome [3] | Potency [4] | Potency [5] | outcome [6] | Potency [7]

Cc1c(OCC(F)(F)F)ccnc1CS(=O)c1nc2ccccc2[nH]1 (stereo unspecified)
inactive: outcome [1] | outcome [2] | Potency [9] | outcome [3] | Potency [4] | Potency [5] | outcome [6]

Cc1cc(O)c2c(c1)C(=O)c1cc(O)cc(O)c1C2=O
inactive: outcome [1] | outcome [2] | Potency [9] | outcome [3] | outcome [6] | Potency [7] | activation [11] -3.03% and -5.65%

CC(=O)N1CCN(c2ccc(OC[C@H]3CO[C@](Cn4ccnc4)(c4ccc(Cl)cc4Cl)O3)cc2)CC1
inactive: outcome [1] | outcome [2] | Potency [9] | outcome [3] | Potency [4] | outcome [8] | outcome [15] | activation [11] 3.09% | outcome [12]

CC1(C)C(=O)N(CCN2CCC(C(=O)c3ccc(F)cc3)CC2)c2ccccc21
inactive: outcome [1] | outcome [2] | Potency [9] | outcome [3] | Potency [4] | Potency [5]

Oc1ccc(-c2nc(-c3ccc(F)cc3)c(-c3ccncc3)[nH]2)cc1
inactive: outcome [1] | outcome [2] | Potency [9] | outcome [3] | Potency [4] | outcome [6] | Potency [7]
